Screening results as filed in PubChem.
Pf Dd2 inh = Plasmodium falciparum Dd2 growth inhibition | 120,000 tested, 4.3% active | Potency, µM (series often up to 28.9 µM), usual class: inhibitors | P. falciparum Dd2 growth, SYBR Green, 72 h; active = well fitted inhibition curve with a large enough effect; note: nearly all actives have a fitted effect of over 65% in size
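Readout: SYBR Green fluorescence, 485 nm excitation, 535 nm emission, after ~16 h lysis at 37C. Before that, Dd2-infected red cells (2.5% hematocrit) grew 72 h with compound, 29 uM top final concentration.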
Each line names hits and unclear results; the compound was inactive in the other large screens. Shown is part of a subset that was picked to be rich in hits.

O=C1N(Cc2ccccc2)c2ccccc2C12CCN(Cc1cncs1)C2 (stereo not drawn)	none
COc1ccc(Nc2c(-c3ccco3)nc3cccc(C)n23)cc1	none
COCCN1Cc2ccc(NCC(C)C)nc2C(C)(C(=O)NCc2cccnc2)C1 (stereo not drawn)	none
O=C(c1ccc(F)cc1)N1CC(Oc2cccc(-c3nc(-c4ccccc4)no3)c2)C1	none
O=C1NC2(CCN(Cc3ccc(F)cc3)CC2)COc2ccccc21	Pf Dd2 inh 3.2µM
CNC(=O)Cc1cccc(-n2ccnc2-c2cc(OC)c(OC)cc2F)c1	none
O=C(CSc1nc2c([nH]c3ccccc32)c(=O)n1-c1cccc(Cl)c1)N1CCCC1	none
CC1CCN(S(=O)(=O)c2ccc3nc(N4CCN(c5ccc(F)cc5)CC4)ccc3c2)CC1	none
CC(C)CCN(C)Cc1ccc(-c2ccccc2)cc1	Pf Dd2 inh 8.91µM
CCCNC(=O)c1ccc(-n2c(-c3ccccc3)cc3c2CCC(C)C3)cc1 (stereo not drawn)	none
CC(=O)Nc1cccc(C(=O)NCCn2ccn3nc(-c4ccc(C)cc4C)cc3c2=O)c1	Pf Dd2 inh 5.62µM
O=C(NC1CCCC1)c1ccc2c(c1)N(Cc1ccc(C(F)(F)F)cc1)C(=O)c1ccccc1S2	Pf Dd2 inh 12.6µM
CNC(=O)[C@@H]1C[C@H](Oc2ccccc2)CN1C(=O)C(C)C	none
Cc1ccc(C)c(Cn2nc(C)n3c(cc4cc(C)ccc43)c2=O)c1	none
O=C1NCCCCCCN(C(=O)c2ccccn2)[C@H]2CCC[C@@H]12	none
CC(=O)N1Cc2ccccc2OC2(CCN(C(=O)c3cccc4[nH]ccc34)CC2)C1	none
Cc1cccc(O[C@H]2COCCN(Cc3nccn3C)C2)n1	Pf Dd2 inh 11µM
COCCOC1CCOC2(CCN(C(=O)c3ccc(OC)nc3)CC2)C1 (stereo not drawn)	none
Cc1ccc(C)c(NC(=O)CSc2nc(=O)n(CCN3CCOCC3)c3c2CCC3)c1	none
Cc1ccc(S(=O)(=O)c2cn(Cc3ccccc3)c3cc(N4CCCCC4)c(F)cc3c2=O)cc1	none
COc1cccc(CN2CCc3c(cc(C(=O)Nc4cccc(C)c4C)n3C)C2)c1	Pf Dd2 inh 4.5µM
CC(C)NC(=O)N(C1CCOCC1)C1CN(C(=O)c2ccco2)C1	none
CC(C)c1nncn1C1CCN(S(=O)(=O)c2ccccc2)CC1	none
CC(C)CC(=O)Nc1ccc(C(=O)OCc2cc(=O)n3nc(C4CCCCC4)sc3n2)cc1	none
O=C(C[C@@H]1C[C@H]2O[C@H](CNC(=O)N3CCOCC3)[C@@H](O)[C@H]2O1)N1CCOCC1	none
COc1ccc(Nc2ncc(-c3cccnc3)c3c2OCC3)cc1	none
Oc1ccc(CCC2CCCCN2Cc2nc(Cc3cccc(F)c3)no2)cc1 (stereo not drawn)	Pf Dd2 inh 5µM
CCC(=O)N1CCc2cc(CNC(=O)c3ccc(C#N)cc3)ccc21	none
C[C@@H](c1ccccc1)N1C(=O)[C@@H]2CN(C(=O)CSc3ccncc3)CCN2C1=O	none
CCCCNC(=O)Cn1ncc2c(C)n(Cc3cccc(Cl)c3)c(C)c2c1=O	none
CCOC(=O)C1=C(C)N=C2SC=C(CC(=O)Nc3ccc(OC)cc3)N2C1c1cccc(OC)c1 (stereo not drawn)	none
Cc1cccc(-c2nc3c4ccccc4nc(NCc4ccc(F)cc4)n3n2)c1	none
CCOc1ccccc1NC(=O)C(CC)Sc1nc2ccncc2[nH]1 (stereo not drawn)	none
CCOc1ccccc1C1NC(=O)N(CC(=O)Nc2c(C)cccc2C)C2=C1C(=O)OC2 (stereo not drawn)	none
CCN(CC)C(=O)C(NC(=O)c1cccc(C)c1)C1CCN(C(=O)C2CC2)CC1 (stereo not drawn)	none
O=C1CC(c2ccccc2)N(C(=O)CNS(=O)(=O)c2ccccc2)CCCCCN1 (stereo not drawn)	none
COc1ccc(C(=O)N[C@@H]2CN(c3ncccn3)C[C@H]2CN(C)C)cn1	none
O=C(NCCc1ccccc1)c1ccc(Cn2c(SCc3ccc(F)cc3)nc3cccnc32)cc1	none
Cc1ncsc1CN1CCCC(C(=O)NCc2ccccc2)CCNC(=O)CC1 (stereo not drawn)	none
CCOc1ccccc1CN1CCN(Cc2nccn2CC)CC1CCO (stereo not drawn)	none
Cc1oc2ncnc(N3CCCCC3)c2c1C(=O)Nc1cccc(F)c1	none
O=C1CC(c2ccccc2)N(C(=O)CNS(=O)(=O)c2ccc3c(c2)CCC3)CCCCCCN1 (stereo not drawn)	Pf Dd2 inh 11µM
COc1ccc(C(=O)Nc2ccc(-c3noc([C@@H]4CCCN4Cc4c[nH]c5ccccc45)n3)cn2)cc1	Pf Dd2 inh 7.9µM
CCCS(=O)(=O)N1C[C@@H]2C[C@H](C1)c1c(-c3cccc(C#N)c3)ccc(=O)n1C2	none
CCc1ccc(NS(=O)(=O)c2ccc3[nH]cc(C(=O)NCCCOC(C)C)c(=O)c3c2)cc1	none
COc1ccc2cc1Nc1ccc(cc1)C[C@H](NCc1ccc(O)cc1)C(=O)N(C)[C@H](C(=O)NCCOc1ccccc1)C2	Pf Dd2 inh 2.5µM
COc1ccc(CNC(=O)CN2C(=O)CSc3ccc(S(=O)(=O)N(C)C)cc32)cc1	none
Cc1cnc(C(=O)N2CCOCC(CO)C2)cn1 (stereo not drawn)	none
Cc1ccc(NC(=O)N2CCCC2c2nncn2-c2ccccc2)c(Cl)c1 (stereo not drawn)	none
CO[C@H]1COCCN(C(=O)c2ccc(C(F)(F)F)cc2)C1	none
Cc1noc(-c2nc(-c3ccc(F)c(F)c3)no2)n1	none
COCCN1C(=O)c2cccn2CC1CNC(=O)CCCc1ccccc1 (stereo not drawn)	none
CCOc1ccccc1CN1CCCC(c2nc(-c3cccnc3)no2)CCNC(=O)CC1 (stereo not drawn)	Pf Dd2 inh 4µM
Cc1nonc1CN1CCN(c2cc(C3CC(N)C3)nc(N)n2)CC1 (stereo not drawn)	none
Cc1ccc(-c2noc(-c3ccc(NCc4cccnc4)c([N+](=O)[O-])c3)n2)cc1	none
O=C(Nc1cccc(C(F)(F)F)c1)c1ccc(F)c(S(=O)(=O)N2CCc3ccccc3C2)c1	none
O=C1[C@H]2CN(Cc3ccc(Cl)cc3)C[C@H]2C(=O)N1CCc1ccccc1	none
O=C(NC1CCCCC1)N1Cc2[nH]cnc2C[C@H]1c1nc(-c2ccc3ccccc3c2)no1	none
CCNC(=O)N1CCC2(CC1)SCC(=O)N2c1ccc(F)cc1	none
C[C@]1(CO)[C@H]2Cc3sc(NC(=O)C4CCCCC4)nc3[C@@H](CC(=O)O)[C@]2(C)CC[C@H]1O	none
COc1cccc(-c2cc3c(ccn3CC3CCN(C)CC3)c(N3CCOCC3)n2)c1	Pf Dd2 inh 6.3µM
COc1ccc(NC(=O)N2C[C@@H]3C[C@H](C2)c2ccc(NC(=O)c4ccc(C#N)cc4)c(=O)n2C3)cc1	none
c1ccc([C@@H]2C[C@H]2c2nc(C3CCOCC3)nn2-c2cccnc2)cc1	none
Cc1ccc2cc(CCC(=O)NCCN3CCN(C)CC3)c(=O)[nH]c2c1	none
CC(=O)Nc1ccc(/C=C/c2noc(-c3ccccc3O)n2)cc1	none
Cc1c(Cl)cccc1NC(=O)c1ccc2c(c1)N(S(C)(=O)=O)CC2	none
COc1ccc(Br)cc1CNC(=O)c1ccc2c(c1)nc1n2CCC(C)C1 (stereo not drawn)	none
Cc1ccc(CNC(=O)C2N(C(C)C)C(=O)C23CCCC3)o1 (stereo not drawn)	none
Cc1cc(C)c(CNC(=O)c2cc(-c3ccccc3F)cc3c2OCCN3C)c(=O)[nH]1	Pf Dd2 inh 6.31µM
COc1ccc(C(=O)N2CC(C(=O)NC3CCCCC3)C3(CCOCC3)C2)cc1 (stereo not drawn)	none
